Source: PubChem BioAssay (NCATS)
Records with an inconclusive call do not appear. Unmarked numbers belong to inactive results. Active and inactive are the calls of the source. Calls follow the shape of the dose curve; as a rule, active = well fitted activation curve with a large enough effect; inconclusive = small, poorly fitted or top-dose-only effect; inactive = no such curve, though single readings can be large or run the other way.

What follows are molecules tested against Cellular tumor antigen p53 (Homo sapiens) (UniProt P04637) (assay: Primary qHTS for small molecule compounds that upregulate eGFP-tagged delta133p53alpha (in N-terminal) cells. (AID 2060322; also: nearly all actives have a fitted effect of over 75% in size;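 as to activation: series mostly up to about 56 µM; 0% = DMSO vehicle and 100% = reference activator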)). Conditions: NCI-H358 eGFP-delta133p53alpha fluorescence, 24 h; activation: active compounds read high.
Outline: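 NCI-H358 cells pre-induced 24 h with 10 ng/ml doxycycline to express N-terminal eGFP-delta133p53alpha, then dosed 24 h at 37C without doxycycline; fixed, Hoechst-stained, GFP intensity by laser scanning cytometry, normalized to DMSO (0%) and 57.5 uM 5-azacytidine (100%).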
Potency is read from the fitted curve at half-maximal effect.

Chain of Cellular tumor antigen p53 (Homo sapiens) (P04637 whole entry, looked up): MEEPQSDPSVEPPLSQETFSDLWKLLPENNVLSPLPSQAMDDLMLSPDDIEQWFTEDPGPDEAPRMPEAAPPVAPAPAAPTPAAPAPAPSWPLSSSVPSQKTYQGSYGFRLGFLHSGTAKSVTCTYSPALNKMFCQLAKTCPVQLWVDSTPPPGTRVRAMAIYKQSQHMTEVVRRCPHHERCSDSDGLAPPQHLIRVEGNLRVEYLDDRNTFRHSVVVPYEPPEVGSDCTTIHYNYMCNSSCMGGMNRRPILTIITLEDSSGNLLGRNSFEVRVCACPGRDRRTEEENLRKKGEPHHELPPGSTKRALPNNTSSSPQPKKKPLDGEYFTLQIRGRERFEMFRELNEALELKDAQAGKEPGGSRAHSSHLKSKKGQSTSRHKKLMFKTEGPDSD

SMILES | activation | Potency
CCOc1ccc(Cc2nccc3cc(OCC)c(OCC)cc23)cc1OCC | -22.6% | 
COc1cc2nc(Cl)nc(N)c2cc1OC | -37.9% | 
CCCCCN=C(N)NN=Cc1c[nH]c2ccc(OC)cc12 | 31% | 
CCc1ccc(C(=O)C(C)CN2CCCCC2)cc1 (stereo not given) | -5.86% | 
CCCCCCCCCCCCCC[N+](C)(C)Cc1ccccc1 | 27.6% | 
O=S(=O)(O)c1ccc(O)cc1 | 5.08% | 
CC(O)Cn1cnc2c1c(=O)n(C)c(=O)n2C (stereo not given) | 26.6% | 
Cc1nc2ccccc2n1Cc1ccc(Cl)cc1 | -11.7% | 
COc1c(C)c2c(c(O)c1CC=C(C)CCC(=O)OCCN1CCOCC1)C(=O)OC2 | 13.4% | 
Nc1nc(N)c(-c2ccccc2)s1 | -14.1% | 
COCC(=O)Nc1c(I)c(C(=O)NCC(O)CO)c(I)c(C(=O)N(C)CC(O)CO)c1I (stereo not given) | -4.18% | 
CN1CCc2cccc3c2[C@H]1Cc1ccc(O)c(O)c1-3 | 21.8% | 
CCN(CCCc1ccccc1)CCCc1ccccc1 | -1.67% | 
CN(C)C(=S)SC(=S)N(C)C |  | 21.9 µM (active)
FC(F)(F)c1ccc(C=Cc2nc(COc3ccc(CCCCn4ccnn4)cc3)co2)cc1 |  | 24.3 µM (active)
CC1(C)OC[C@@H](COC(=O)CCc2ccc(OC[C@@H](O)CNCCNC(=O)N3CCOCC3)cc2)O1 | 10% | 
C[C@]12CCC(=O)C=C1CC[C@@H]1[C@@H]2[C@@H](O)C[C@@]2(C)[C@H]1CC[C@]2(O)C(=O)COC(=O)CCC(=O)O | 1.69% | 
COc1cc2c(cc1OC)CN(C(=O)[C@H](C)N[C@@H](CCc1ccccc1)C(=O)O)[C@H](C(=O)O)C2 | -10.7% | 
Nc1ccc(C(=O)Oc2ccccc2)c(O)c1 | -3.35% | 
CCCN(CCc1cccs1)[C@H]1CCc2c(O)cccc2C1 | 5.08% | 

SMILES | activation | Potency
COc1ccc2cc(C=O)ccc2c1 | -1.69% | 
CCCCOc1cc(C(=O)NCCN(CC)CC)c2ccccc2n1 | 0% | 
CC(=O)OC(C)OC(=O)C(C)c1ccc(-c2ccccc2)c(F)c1 (stereo not given) | -24.3% | 
O=C(O)COc1nn(Cc2ccccc2)c2ccccc12 | 28.8% | 
O=C(NNC(=O)c1ccc(CNS(=O)(=O)c2ccc(F)c(Cl)c2)cc1)c1ccccc1 | 15.5% | 
CCC[C@@H]1C[C@@H](C(=O)N[C@@H]([C@H]2O[C@H](SC)[C@H](O)[C@@H](O)[C@H]2O)[C@@H](C)O)N(C)C1 | -5.08% | 
CC(C)(C)c1[nH]cnc1C=c1[nH]c(=O)c(=Cc2ccccc2)[nH]c1=O | -1.26% | 
Cc1c(C)c2c(c(C)c1OC(=O)CCC(=O)OCCO)CC[C@@](C)(CCC[C@H](C)CCC[C@H](C)CCCC(C)C)O2 | -20.9% | 
O=C(O)[C@H](CC(=O)N1C[C@@H]2CCCC[C@H]2C1)Cc1ccccc1 | -15.3% | 
CC(=O)N[C@@H](CCC(N)=O)C(=O)O | -8.37% | 
C[C@@H]1[C@H](C)CC[C@]2(C(=O)O)CC[C@]3(C)C(=CC[C@@H]4[C@@]5(C)CC[C@H](O)C(C)(C)[C@H]5CC[C@]43C)[C@@H]12 | -12.8% | 
O=C(O)Cc1sc(-c2ccccc2)nc1-c1ccc(Cl)cc1 | -17.6% | 
Cc1ccccc1OCC(O)CO (stereo not given) | 13% | 
CCOC(=O)CN1CCCC1=O | -0.837% | 
COc1cccc2c1C(=O)c1c(O)c3c(c(O)c1C2=O)C[C@@](O)(C(=O)CO)C[C@@H]3O[C@H]1C[C@H](N)[C@H](O[C@@H]2CCCCO2)[C@H](C)O1 |  | 15.5 µM (active)
COc1cc(C)nc(-n2nc(C)cc2OC)n1 | -12.6% | 
CN(C)CCN1CCN(c2cccc(Cl)c2)C1=O | -13% | 
C[C@]12CCC(=O)C=C1C=C[C@@H]1[C@@H]2CC[C@@]2(C)[C@H]1CC[C@@]21CCC(=O)O1 | -33.3% | 
O=c1[nH]c2ccccc2c(=O)n1CCCl | 6.21% | 
Cn1cc(C=C2C(=O)Nc3cccnc32)c2ccccc21 |  | 24.3 µM (active)
